Assay outcomes: PubChem, The Scripps Research Institute Molecular Screening Center
DAX1 inh-1 – NR0B1 (DAX1) inhibition. HEK293 Gal4-DAX1 luciferase reporter, luminescence. inhibition, % at 6.75 µM. 340,000 compounds, 0.99% hits. AID 504766;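 active = inhibition above the mean over all tested compounds plus 3 SD, cut at about 4.2% in these data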;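 also: 0% = DAX1-transfected cells with DMSO and 100% = empty-vector control cells with DMSO; inhibition shows as a rise in luminescence from relieved DAX1 repression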
Target sequence (P51843 207-470 limits assumed): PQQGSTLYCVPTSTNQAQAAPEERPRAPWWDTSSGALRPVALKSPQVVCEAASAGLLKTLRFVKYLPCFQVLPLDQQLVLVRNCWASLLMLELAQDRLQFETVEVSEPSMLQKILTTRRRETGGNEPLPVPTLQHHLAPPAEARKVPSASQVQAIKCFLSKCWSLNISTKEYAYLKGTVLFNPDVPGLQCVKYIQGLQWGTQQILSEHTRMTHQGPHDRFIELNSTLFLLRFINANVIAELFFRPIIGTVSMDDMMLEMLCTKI
DAX1 inh-2 – inhibitors of DAX1 repression of SF-1 activated StAR promoter. HEK293T StAR-luciferase reporter, SF-1/DAX-1 repression relief. inhibition, % at 6.8 µM. 370,000 compounds, 1.1% hits;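 active = inhibition above the mean over all tested compounds plus 3 SD, cut at about 3.6% in these data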;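 also: 0% = DAX-1 cells with DMSO and 100% = cells lacking DAX-1 with DMSO; higher inhibition means more luminescence from relief of DAX-1 repression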
hcDAF-12 act – H. contortus DAF-12 activation, primary screen; HEK293 hcDAF-12 lit1-tk-luc reporter, luminescence; 0% DMSO, 100% Δ7-dafachronic acid; activation, % at 6.8 µM; 370,000 compounds, 1.4% hits; AID 652067;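 active = activation above the mean of all tested compounds plus 3 SD, cut at about 5.5% in these data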;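 also: 100% = response to 3 µM Δ7-dafachronic acid high control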
hgDAF-12 ag – hgDAF-12 agonism, primary luciferase screen | HEK293 GAL4-hgDAF12 UAS-luciferase reporter, agonist luminescence; normalized to butyrate control | activation, % at 6.8 µM | 370,000 compounds, 1.8% hits;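 active = activation above a cutoff set at the mean of all screened compounds plus 3 SD, cut at about 10% in these data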;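 also: 0% = DMSO wells and 100% = sodium butyrate wells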
ssDAF12 agonist – activates DAF-12 receptor from parasite S. stercoralis | 370,000 compounds, 1% hits | activation, % at 6.8 µM | HEK293 ssDAF-12/GRIP1 lit1-tk-luc reporter, luminescence; % of 3 µM dafachronic acid response;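 active = activation above the mean over all tested compounds plus 3 SD, cut at about 0.9% in these data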;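 also: 0% = DMSO-only wells and 100% = 3 µM delta7-dafachronic acid wells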
Active calls of the source: *; · = not tested or not shown. An excerpt weighted towards active compounds, which were near 4.1% of everything screened.

SMILES	DAX1 inh-1	DAX1 inh-2	hcDAF-12 act	hgDAF-12 ag	ssDAF12 agonist
CC(C)[C@H](NC(=O)N1CC(=O)Nc2ccccc21)C(=O)N[C@H](Cc1ccccc1)C(=O)O	1.2	-0.2	-1.6	-3.3	-0.6
Cc1ncsc1C(=O)Nc1nc2c(s1)CC(C)CC2 (configuration not stated)	0.9	2.8	3.1	12.8*	0.3
CC(=O)c1ccc(N2CCN(S(=O)(=O)c3cc4[nH]c(=O)c(=O)[nH]c4cc3C)CC2)cc1	0.1	1.2	-1.6	10.8*	-0.9
CCOC(=O)c1cn(Cc2ccc(Br)cc2)nn1	2.2	-0.2	-2.6	0.4	-1.6
c1ccc2c(c1)Nc1cc3ccccc3cc1O2	1.5	0.0	3.6	4.8	0.9*
CS(=O)(=O)Nc1ccccc1C(=O)Nc1cc2c(cc1C(=O)O)OCCCO2	-0.3	-0.1	0.8	1.5	-0.7
O=c1[nH]c2ccccc2cc1-c1noc(-c2cccnc2)n1	0.3	0.3	3.0	-0.3	-0.7
CC(=O)O/C(=C\c1cn(C(C)=O)c2ccccc12)C(=O)O	1.2	0.9	3.5	-2.5	0.3
CCCCn1c(CCC(=O)O)nc2cc(S(=O)(=O)N(CC)CC)ccc21	-1.3	-0.2	-2.6	-1.3	-1.7
CCOC(=O)C1CCCN(C(=O)c2ccc(NS(=O)(=O)c3ccc4[nH]c(=O)[nH]c4c3)cc2)C1 (configuration not stated)	-0.6	0.8	-0.7	-1.2	-0.7
CN(C)CCN1CC(O)=C(c2nc3ccccc3s2)C1=N	4.8*	0.3	-0.9	4.0	-1.4
O=C(Nc1nnc(S(=O)(=O)Cc2ccc(F)cc2)s1)c1ccccc1F	-0.8	-0.1	-2.6	-0.6	1.3*
O=C(Nc1cccnc1)c1ccc2ccccc2c1O	4.3*	1.1	2.4	9.0	0.6
c1coc(-c2nnc3n2N=C(c2ccc4c(c2)OCO4)CS3)c1	·	-1.4	-1.7	0.3	-1.4
CC1Cc2cc(/C(O)=C3/C(=O)C(=O)N(CCCN4CCOCC4)C3c3ccc(C(C)C)cc3)ccc2O1 (configuration not stated)	0.1	-0.1	1.6	-1.9	-1.0
Cc1ccc(S(=O)(=O)Oc2cccc(N3C(=O)C4CC=CCC4C3=O)c2)cc1 (configuration not stated)	8.0*	-0.1	-0.5	0.3	-1.8
Cc1ccsc1/C=N/Nc1nc(=O)[nH]nc1C	2.0	2.0	1.6	15.7*	-0.1
O=C(O)c1ccc(Cl)c(S(=O)(=O)NCc2ccco2)c1	0.0	-0.1	-0.8	-0.4	-0.7
CN(Cc1ccc(C(C)(C)C)cc1)C(=O)C1CCN(C(=O)Nc2ccccc2)CC1	7.6*	-2.1	-2.7	-3.4	-1.4
Cn1ccnc1CN1CCC[C@]2(CC[C@H](CCC#N)O2)C1	·	0.7	1.4	-0.2	-1.7
COCC(=O)N(C)[C@H]1C[C@H]2c3[nH]c4c(-c5ccccc5)cccc4c3CCN2C(=O)[C@H]1[C@H](C)O	·	-0.5	-1.7	4.0	-0.7
CCn1c(=O)n(CC(=O)N2CCCN(Cc3ccccc3)CC2)c(=O)c2ccccc21	·	1.4	2.5	0.5	-1.1
Nc1nc2n[nH]nc2c(=O)[nH]1	1.7	-0.4	1.6	0.8	1.5*
c1ccc(-c2noc(-c3cccnc3)n2)cc1	0.1	3.6*	3.4	8.7	0.0
O=C(Nc1nnc(SCc2ccccc2)s1)C1=COCCO1	0.0	2.1	2.6	4.0	-0.3
SMILES	DAX1 inh-1	DAX1 inh-2	hcDAF-12 act	hgDAF-12 ag	ssDAF12 agonist
COc1ccc(CN(C(=O)c2cc(=O)c3ccccc3o2)C2CCS(=O)(=O)C2)cc1 (configuration not stated)	1.1	1.7	-0.5	-1.4	-1.5
CC(=O)c1cccc(NC(=S)NC(=O)c2cncc(Br)c2)c1	1.5	-0.4	0.5	4.6	0.2
COc1ccc(-c2csc(Nc3ccc(C)cn3)n2)cc1	0.7	1.1	0.8	12.1*	-1.1
Nc1nc2nn(-c3ccccc3)nc2c(=O)[nH]1	0.6	0.3	1.9	3.9	-0.5
COc1cc(O)c(C(C)=O)c(OC)c1	0.0	-0.4	-0.5	-0.7	-1.6
N#C/C(Cn1c[n+](NC(=O)Nc2ccccc2)cn1)=N/O	4.7*	-0.2	-0.5	3.3	-1.3
COCC(=O)Nc1nc2ccccc2s1	1.9	1.4	6.0*	6.4	0.3
COc1ccc(C=Nn2c(-c3ccc(F)cc3)n[nH]c2=S)c(OC)c1OC	·	-1.4	-1.9	-2.2	-0.8
CC(=O)N1CCN(C(=O)c2ccc3oc(CCCc4ccccc4)nc3c2)CC1	0.2	-0.4	0.4	1.1	-1.0
